Screening results (PubChem BioAssay)
G9a inh: G9a (human) methyltransferase inhibition. AID 504332. actives 8.8% (n = 350,000). G9a H3K9 monomethylation, AlphaScreen, 2 h. Q96KQ7. Potency, µM (series often up to 102 µM), inactives show at the top dose activity, negative = inhibition, usual class: inhibitors; further: on the % scale 0 is the no-effect control and ±100 the full control effect; nearly all actives have a fitted effect of over 75% in size
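Chemiluminescent proximity detection of H3K9 monomethylation, read after 10 min bead incubation in the dark. Reaction: 20 nM G9a, 500 nM biotin-H3K9 peptide, 20 uM SAM cofactor, 2 h, room temperature, following 15 min enzyme-compound preincubation.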
BAZ2B block: inhibitors of human BAZ2B bromodomain | AlphaScreen BAZ2B-H3K14Ac peptide displacement | Q9UIF8 | Potency, µM (highest dose often 114 µM), for inactives: at the highest dose activity change, negative = inhibition, most hits filed as inhibitors | actives 4.4% (n = 360,000); further: on the % scale 0 is the no-effect control and ±100 the full control effect; nearly all actives have a fitted effect of over 60% in size
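Multi-concentration screen (max 110 uM) measuring displacement of acetylated histone H3 peptide from BAZ2B by AlphaScreen, using 50 nM protein, 50 nM peptide and 10 ug/mL streptavidin donor plus Ni-chelate acceptor beads.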
HP1b binding inh: HP1-beta chromodomain-methylated histone interaction inhibition; P83916; Potency, µM (titrated, usually from 114 µM), inactives show at the top dose activity change, negative = inhibition, usual class: inhibitors; actives 0.56% (n = 390,000); AID 540317; AlphaScreen HP1-beta / biotin-H3K9me3 peptide binding; further: nearly all actives have a fitted effect of over 70% in size
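HP1-beta protein (50 nM final) preincubated 30 min at room temperature with biotinylated H3(1-18)K9me3 peptide (50 nM) in PBS pH 7.4, 0.01% Tween-20, then compound added for 30 min. AlphaScreen streptavidin donor/nickel chelate acceptor beads (10 ug/mL final), 30 min dark, luminescence read.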
PLK1 PBD block: inhibitors of human PLK1 polo-box domain binding | P53350 | Plk1 PBD binding of FITC phosphopeptide, fluorescence polarization | Potency, µM, for the others: max response, negative = inhibition, actives largely listed as inhibitors | actives 2.8% (n = 360,000); further: series mostly up to about 57 µM; on the % scale 0 is the no-effect control and ±100 the full control effect; nearly all actives have a fitted effect of over 65% in size
JMJD2A Tudor inh: inhibitors of human JMJD2A Tudor domain; O75164; AlphaScreen JMJD2A-Tudor / H3K4me3 peptide binding; Potency, µM (top dose mostly 114 µM), inactives show at the highest dose activity change, negative = inhibition, actives largely listed as inhibitors; actives 4.4% (n = 390,000); AID 504339; further: on the % scale 0 is the no-effect control and ±100 the full control effect; nearly all actives have a fitted effect of over 50% in size
Sfp PPTase inh: inhibitors of Bacillus subtilis Sfp phosphopantetheinyl transferase; Q9F4F7; Biochemical Sfp PPTase activity, qHTS; Potency, µM, without a hit: largest response in the series, negative = inhibition, actives largely listed as inhibitors; actives 3.5% (n = 310,000); AID 1490;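 further: the enzyme is Sfp with the accession as filed and its product quenches rhodamine fluorescence; 0% = enzyme reaction without inhibitor and -100% = no enzyme wells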
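Reaction rates are the 30-min fluorescence difference (ex 525, em 598 nm) in wells containing 15 nM Sfp, 5 uM rhodamine-CoA and 12.5 uM BHQ-2-YbbR at pH 7.6 with 10 mM MgCl2.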
* hit, by the source's call; ? = inconclusive; . = no result shown; [ ] = remark or other dose. Shown are actives, neighbours in structure and some others; about 12% of the full set was active somewhere. The call rests on the fitted dose curve; in most records, active means well fitted curve in the direction sought with a large enough effect; inconclusive means small, poorly fitted or top-dose-only effect, or another doubt; inactive means no such curve, though single readings can be large; an effect the other way counts as inactive or inconclusive. Potency means the concentration at half of the fitted maximal effect.

SMILES	G9a inh	BAZ2B block	HP1b binding inh	PLK1 PBD block	JMJD2A Tudor inh	Sfp PPTase inh
CC1CCCCC12NC(=O)N(CC(=O)N1CCN(S(=O)(=O)c3ccc(Cl)s3)CC1)C2=O (centres undefined)	.	.	.	-1.6%	.	.
CCOC(=O)c1cccc(NC(=O)CCc2c(C)nn(-c3ccc(N4CCCCC4)nn3)c2C)c1	-19.4%[59 µM]	?	21.6%	.	?	.
CC1CN(C(=S)NC(=O)c2ccc([N+](=O)[O-])cc2)CC(C)O1 (centres undefined)	39.8µM*	-33.7%[57.1 µM]	24.0%	-1.6%	-34.6%	3.6%
CC(=O)c1cc(-c2ccccc2)[nH]c1N1CCOCC1	?	?	-13.3%	-14.3%	?	?
COCCNC(=S)Nc1ccc2nc(N3CCCC3)cc(C)c2c1	70.8µM*	-1.1%	-8.6%	-7.9%	-18.4%	-19.1%
Nc1nc(SC2c3cccc4cccc(c34)C2NS(=O)(=O)c2ccccc2)n[nH]1 (centres undefined)	3.16µM*	?	?	-23.8%	-22.3%[57.1 µM]	2.8%
O=C(Nc1ccccc1)C(CCCCN1C(=O)c2ccccc2C1=O)N1C(=O)c2ccccc2C1=O (centres undefined)	.	.	7.4%	-0.9%	-22.9%	.
CN1/C(=C\C(=O)COC(=O)c2ccc([N+](=O)[O-])o2)C(C)(C)c2ccccc21	20µM*	?	18.4%	-7.8%	-29.3%	10.1%
Cc1cccc(NC(=O)Cn2cc(S(=O)(=O)N3CCCC3)c(S(=O)(=O)N3CCCC3)c2)c1C	-9.6%[59 µM]	11.9%[57.1 µM]	23.7%	.	-12.3%	.
COc1ccc(Cl)cc1NC(=S)NCc1ccccn1	20µM*	-7.0%	10.4%	-21.4%	-14.1%	?
COC(=O)C1=C(C)N(C)C(=O)/C1=C\c1cccs1	?	?	?	-6.8%	?	8.9%
N/C(Cc1ccc([N+](=O)[O-])cc1)=N\OC(=O)c1ccc([N+](=O)[O-])cc1	8.91µM*	?	?	-10.2%	?	-0.7%
COc1c(O)c(O)c2oc(-c3ccccc3)cc(=O)c2c1OC	-7.1%[12.7 µM]	?	-15.0%	-0.4%	?	3.16µM*
O=Cc1ccc(N2Cc3ccccc3C2)cc1	.	-4.9%	29.3%	-13.9%	-13.0%	5.5%
O=C(CCNS(=O)(=O)c1ccc(Br)s1)Nc1ccc(Br)cc1	11.6%[59 µM]	2.2%	38.9%	.	-3.8%	.
O=C(Nc1c(C(=O)Nc2ccc(F)cc2)oc2ccccc12)c1ccccc1F	17.0%[59 µM]	1.5%	58.0%	.	6.3%	.
Clc1cccc(OCCOCCN2CCNCC2)c1Cl	.	.	17.5%	-18.0%	-14.9%	.
COC(=O)c1ccccc1NC(=S)NC(=O)C1CC1	50.1µM*	?	24.7%	-16.6%	-12.2%	-2.3%
Cc1ccc(NC(=O)COC(=O)c2nn(C)cc2Cl)cc1	3.8%	-6.4%	-13.2%	-11.7%	-15.0%	16.8%
C/C(CC(=O)Nc1ccc(Cl)c(C(F)(F)F)c1)=N\NC(N)=S	?	-22.9%	12.8%	-3.5%	-7.0%	4.4%
CCOC(=O)N1CCN(C(=S)NC(=O)c2cc(Br)ccc2Cl)CC1	?	-14.6%	7.2%	-9.2%	-11.7%	31.2%
CC(C)c1nnc(NC(=O)CCC(=O)NC2CC2)s1	33.5%	-4.0%	23.7%	-8.5%	-7.4%	10.5%
COc1ccc(OCC(=O)NNC(=S)NC(=O)c2ccc(Br)o2)cc1	22.4µM*	-9.9%	-16.7%	-22.3%	-23.5%	2.6%
CCOc1ccc(-n2cc(-c3ccccc3)c3c(N4CCOCC4)ncnc32)cc1	?	25.1µM*	25.2%	-6.3%	-23.7%	-13.6%
COCCNCC#CCOc1ccc(OC)cc1	?	50.1µM*	?	2.3%	7.94µM*	-4.9%
SMILES	G9a inh	BAZ2B block	HP1b binding inh	PLK1 PBD block	JMJD2A Tudor inh	Sfp PPTase inh
Cc1nn(C(C)c2n[nH]c(=S)n2-c2cccc(Cl)c2)c(C)c1[N+](=O)[O-] (centres undefined)	3.55µM*	7.0%	1.4%	-11.0%	?	-5.3%
O=C(Cc1c(O)c2ccccc2[nH]c1=O)NCc1ccccc1F	70.8µM*	-1.7%	17.5%	-2.5%	-5.0%	-8.7%
CCCc1nc2c(s1)CCc1onc(-c3ccc(OC)cc3)c1-2	.	.	?	26.7µM*	6.5%	.
COc1cccc(NC(=O)c2sc3nc(N4CCOCC4)c4c(c3c2N)CC(C)(C)OC4)c1	-4.0%[59 µM]	-0.2%	36.8%	.	-7.6%	.
CC(C)CC(=O)N1CCN(c2ccc([N+](=O)[O-])c(NCc3ccccc3)c2)CC1	.	.	?	21.2µM*	50.1µM*	.
C[C@@]1(C(NS(=O)(=O)c2cccc3cccnc23)c2ccc(-c3ccccc3)cc2)C[C@H]1C1CCCCC1 (some centres undefined)	.	.	.	.	.	23.7%
Cc1sc(-c2ccccn2)nc1OC(=O)c1ccc(Cl)c(Cl)c1	39.8µM*	-0.9%	19.3%	-5.3%	-3.7%	-7.3%
CCOC(=O)c1cccc(NC(=O)c2ccc3nc(Cc4ccccc4)oc3c2)c1	13.7%[59 µM]	-11.4%	20.6%[57 µM]	.	-15.7%	.
Cc1ccc(S(=O)(=O)c2nc(-c3ccco3)oc2SC(C)C)cc1	44.7µM*	-13.8%	14.3%	-22.4%	-15.7%	-1.6%
CCCNC(=O)c1ccc(N2CCC3(CC2)CC(c2ccccc2)=NO3)c(N)c1	.	-0.2%	24.0%	-10.5%	-9.4%	-2.0%
COc1ccc(CCN(C)C(=O)CSc2nnc(C3CC3)n2N)cc1OC	39.8µM*	-4.7%	28.0%	?	-1.4%	.
Cc1cccc(OCCCCCn2ccnc2)c1	31.6µM*	50.1µM*	?	3.6%	3.16µM*	4.4%
C/C(=N\Nc1nc2ccccc2[nH]1)c1ccc(N2CCOCC2)cc1	50.1µM*	20µM*	?	-0.2%	35.5µM*	-23.3%
CCC(CC)c1nnc(NC(=O)CCc2ccccc2)s1	20.8%	12.3%	12.3%	-13.8%	-9.7%	15.2%
S=c1[nH]c2ccc(Cl)cc2s1	1.12µM*	-22.3%	-5.8%	?	?	-3.8%
Fc1ccc(CNc2ccccn2)cc1	.	5.2%	32.6%	2.0%	8.8%	-1.1%
Cc1c(N=Cc2cc3c(cc2[N+](=O)[O-])OCO3)cccc1[N+](=O)[O-]	.	.	-9.3%	?	?	.
COc1ccc(C(=O)c2ncc(C(F)(F)F)cc2Cl)cc1	8.1%	6.6%	5.3%	23.8µM*	?	18.5%
O=C(Nc1cccc(F)c1)N1CC[C@@]2(CCCN(S(=O)(=O)c3ccccc3)C2)C1	-0.1%[12.7 µM]	.	.	.	.	4.3%
Cc1nc2sc3c(c2c(=O)n1NC(=O)CCBr)CCCC3	50.1µM*	-17.6%	39.6%	-21.1%	-11.0%	-16.1%
Oc1ccc(/C=N/NC(=S)NCCN2CCOCC2)c(O)c1	?	10µM*	7.8%	2.5%	56.2µM*	7.5%
CCOc1ccc(N2C(=O)C(Cl)=C(N3CCOCC3)C2=O)cc1	50.1µM*	-29.4%	25.2%	-20.1%	-26.9%	-9.6%
